Counter-ions that a name gives are not always drawn. In all, about 1,500 compounds went through this assay and about 30 (2%) showed activity. What follows is part of a selection rich in actives, with near analogues and random picks from the rest. Values without a mark were called inactive.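 The calls were made as follows: active = robust z-score below -2; a few such results were not called.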
tested on: optoTopBP1 Flp-In 293 T-REx (HEK293) cells; assay: light-induced TopBP1 condensate (nuclear foci) count, plate-normalised robust z-score vs non-control wells; higher = more TopBP1 condensates (negative = condensation inhibitor), active = hit call of the paper; conditions: 10 µM; incubation time 2 h

Row | SMILES | light-induced TopBP1 condensate (z-score)
1 | C[C@]12CCC(=O)C=C1C=C[C@@H]1[C@@H]2CC[C@@]2(C)[C@H]1CC[C@@]2(O)CCC(=O)O [Canrenoic acid potassium salt] | 1.33
2 | C[CH2][Hg][S]c1ccccc1C(=O)[O-].[Na+] [Thimerosal] | -8.21 (active)
3 | C[C@]12CC[C@H](O)C[C@@H]1CC[C@@H]1[C@@H]2CC[C@]2(C)C(=O)CC[C@@H]12 [Epiandrosterone] | -0.588
4 | C[C@]12CC[C@@H](O)C[C@H]1CC[C@@H]1[C@@H]2CC[C@]2(C)C(=O)CC[C@@H]12 [3-alpha-Hydroxy-5-beta-androstan-17-one] | -0.529
5 | CC(=O)O[C@H]1CC[C@@]2(C)C(=CC[C@@H]3[C@@H]2CC[C@]2(C)C(=O)CC[C@@H]32)C1 [Dehydroisoandosterone 3-acetate] | -0.674
6 | CO[C@]12C[C@@H](COC(=O)c3cncc(Br)c3)CN(C)[C@@H]1Cc1cn(C)c3cccc2c13 [Nicergoline] | -0.703
7 | CC(=O)NC1CCSC1=O (racemic) [N-Acetyl-DL-homocysteine Thiolactone] | -0.247
8 | CN1C(=O)COc2c(C(=O)NC3CN4CCC3CC4)cc(Cl)cc21 (stereo not given) [Azasetron hydrochloride] | 0.519
9 | COc1cc([C@@H]2c3cc4c(cc3[C@H](O)[C@H]3COC(=O)[C@H]23)OCO4)cc(OC)c1OC [Podophyllotoxin] | -2.43 (active)
10 | C[N+]1(C)[C@@H]2CC[C@H]1C[C@@H](OC(=O)C(CO)c1ccccc1)C2 (stereo not given in full) [Methylatropine nitrate] | -0.568
11 | CC(=O)O[C@H]1C[C@H](O[C@H]2[C@@H](O)C[C@H](O[C@H]3[C@@H](O)C[C@H](O[C@H]4CC[C@@]5(C)[C@H](CC[C@@H]6[C@@H]5C[C@@H](O)[C@]5(C)[C@@H](C7=CC(=O)OC7)CC[C@]65O)C4)O[C@@H]3C)O[C@@H]2C)O[C@H](C)[C@H]1O[C@@H]1O[C@H](CO)[C@@H](O)[C@H](O)[C@H]1O [Lanatoside C] | -1.56
12 | C[C@]12CC[C@@H](O)C[C@@H]1CC[C@@H]1[C@@H]2CC[C@]2(C)C(=O)CC[C@@H]12 [Androsterone] | 0.981
13 | COc1ccc(CCN)cc1OC [Homoveratrylamine] | -1.31
14 | C[C@]12CC[C@H]3[C@@H](CCC4=CC(=O)CC[C@@H]43)[C@@H]1CC[C@@H]2O [Nandrolone] | 2.28
15 | CC(CCc1ccccc1)NC(C)C(O)c1ccc(O)cc1 (stereo not given) [Nylidrin] | 0.555
16 | COc1cc2c(c(OC)c1OC)-c1ccc(OC)c(=O)cc1[C@@H](NC(C)=O)CC2 [Colchicine] | -1.18
17 | O=C([O-])c1ccccc1-c1c2cc(Br)c(=O)cc-2oc2[c]([Hg+])c([O-])c(Br)cc12.[Na+].[Na+].[OH-] [Merbromin] | -0.221
18 | C#C[C@]1(O)CC[C@H]2[C@@H]3CCC4=CC(=O)CCC4=C3C=C[C@@]21CC [Gestrinone] | 0.545
19 | C[C@]12CC[C@H](O)C[C@H]1CC[C@@H]1[C@@H]2CC[C@]2(C)[C@@H](C3=CC(=O)OC3)CC[C@]12O [Digitoxigenin] | -2.06 (active)
20 | C[C@]12CC[C@H](O)C[C@H]1CC[C@@H]1[C@@H]2C[C@@H](O)[C@]2(C)[C@@H](C3=CC(=O)OC3)CC[C@]12O [Digoxigenin] | -2.51 (active)

From the supplement of paper PMC12582362
